Only some compounds are listed: those with a hit (about 5.4% of all), similar ones and a draw of the others.
Mdm2-MdmX inh – inhibitors of human Mdm2-MdmX association, primary screen, cell-based, luminescence, split luciferase, SaOS-2, uHTS; SaOS-2 split-luciferase Mdm2/MdmX complementation; inhibition, % at 8 µM; hit rate 3% among 330,000; Protein Mdm4 (Homo sapiens) + E3 ubiquitin-protein ligase Mdm2 (Homo sapiens), …;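 active means inhibition of at least 50% at 8 µM in the primary screen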
Target sequence (O15151 whole entry, looked up): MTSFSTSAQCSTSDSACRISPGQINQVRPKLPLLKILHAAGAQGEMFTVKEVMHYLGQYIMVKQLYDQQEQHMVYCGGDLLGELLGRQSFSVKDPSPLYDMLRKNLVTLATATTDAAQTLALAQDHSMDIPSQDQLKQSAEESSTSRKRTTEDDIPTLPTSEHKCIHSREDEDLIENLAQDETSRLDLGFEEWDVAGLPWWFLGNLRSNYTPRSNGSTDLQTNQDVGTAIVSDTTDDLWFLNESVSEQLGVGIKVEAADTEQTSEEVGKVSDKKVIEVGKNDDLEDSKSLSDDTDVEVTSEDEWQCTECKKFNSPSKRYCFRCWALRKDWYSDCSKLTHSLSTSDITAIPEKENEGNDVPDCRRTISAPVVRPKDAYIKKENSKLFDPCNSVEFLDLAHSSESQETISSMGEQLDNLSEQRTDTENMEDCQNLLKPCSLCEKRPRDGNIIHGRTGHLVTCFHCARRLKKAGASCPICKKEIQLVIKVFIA
Target sequence (Q00987 whole entry, looked up): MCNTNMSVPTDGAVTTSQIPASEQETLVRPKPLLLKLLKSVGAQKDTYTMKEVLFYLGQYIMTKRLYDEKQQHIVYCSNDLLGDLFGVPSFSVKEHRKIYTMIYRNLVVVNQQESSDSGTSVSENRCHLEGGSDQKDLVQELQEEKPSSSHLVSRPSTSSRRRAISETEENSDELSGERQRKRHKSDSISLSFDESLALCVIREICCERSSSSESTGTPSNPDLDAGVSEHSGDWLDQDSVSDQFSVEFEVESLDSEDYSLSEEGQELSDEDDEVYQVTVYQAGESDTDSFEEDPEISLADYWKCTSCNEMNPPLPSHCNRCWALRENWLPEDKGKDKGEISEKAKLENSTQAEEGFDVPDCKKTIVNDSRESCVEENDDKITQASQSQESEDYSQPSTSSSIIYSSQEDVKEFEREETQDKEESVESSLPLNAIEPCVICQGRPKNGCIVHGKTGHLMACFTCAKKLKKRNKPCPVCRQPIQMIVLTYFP
Calb FLC – C. albicans growth inhibition with fluconazole, primary screen, CaCi-2 strain, Alamar Blue fluorescence. AID 1979, 2009. hit rate 0.57% among 300,000. C. albicans CaCi-2 (fluconazole-resistant clinical isolate) + fluconazole, 48 h. growth inhibition, % (no concentration beside the values);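 active means growth inhibition above about 58% in most replicates, limit read from the data, passing the limit was not always enough; inconclusive means exactly half the replicates above a set limit; inactive means most replicates below a set limit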;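 further: all wells also contain fluconazole at 8 µg/ml as a sub-toxic cotreatment; 0% = median of DMSO wells and 100% = median of geldanamycin control wells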
CSC inhib – cancer stem cell viability inhibitors, primary screen, luminescence | hit rate 1.1% among 300,000 | inhibition, % at 7.5 µM | cancer stem cell-like cells viability | AID 2717, 2010; in the data active means inhibition above about 75%; inconclusive means no clear call, values can overlap the other calls; tested in HMLE shEcad cells
Beta cell apopt – inhibitors of cytokine-induced beta cell apoptosis, primary screen, luminescence; INS-1E cytokine-induced death, ATP luminescence, 48 h; percent of positive-control rescue, neutral wells zero; protection from apoptosis, % (concentration not given with the values); hit rate 0.8% among 300,000; AID 435005, 2010;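 active means Every replicate reaches about 75%, or at least half do and their mean reaches it too, limit read from the data; inconclusive means At least half of replicates reach the limit but their mean does not; inactive means Under half of replicates reach the limit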;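 further: 0% = cytokine-treated negative control wells and 100% = positive control rescue; higher means more ATP so stronger rescue from cytokine killing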
SKKanGAS inh – S. pyogenes SKKanGAS growth inhibitors in kanamycin, primary screen, streptokinase expression inhibitor project, SKKanGAS strain, BacTiter-Glo luminescence; 6 h; inhibition, % at 7.5 µM; hit rate 1.3% among 300,000; AID 1662, 2009;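 active means mean replicate score, as percent of positive control median, at least 50; inconclusive means mean below 50 but one replicate at or above 50; inactive means mean and every replicate below 50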;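 further: strain carries kanamycin resistance gene driven by streptokinase promoter and grows in 40 µg/ml kanamycin; loss of luminescence reflects streptokinase promoter inhibition or plain growth inhibition; 0% = median of DMSO wells and 100% = positive control at its reference dose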
MPTP inh – mitochondrial permeability transition pore inhibitors, primary screen, biochemical, isolated mouse mitochondria, absorbance. hit rate 1.4% among 360,000. Ca2+ swelling absorbance, 30 min. inhibition, % at 10 µM;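 active means inhibition of 50% or more, scaled per plate between neutral and stimulator controls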;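 further: 0% = DMSO wells given calcium and 100% = 1 mM EGTA wells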
Mdm2-MdmX conf – Mdm2-MdmX complex disruptors, retested hits, confirmation, luminescence, single concentration. shares compounds with Mdm2-MdmX inh. hit rate 55% among 10,000. inhibition, % at 8 µM. Mdm2-MdmX binding, luminescent assay; in the data active means inhibition above about 40%
Full FLuc ctr – full-length luciferase signal inhibition, confirmation, counter-screen for Mdm2/MdmX interaction inhibitor project, cell-based, single concentration, SaOS-2; shares compounds with Mdm2-MdmX inh; SaOS-2 full-length luciferase counterscreen, luminescence; inhibition, % at 8 µM; hit rate 77% among 6,200; AID 504607, 2011;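 active means mean inhibition at 8 µM reaching about 37%, which flags the compound as non-specific, limit read from the data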;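 further: p53-null SaOS-2 cells with luciferase driven by a doxycycline-inducible promoter; compound on cells about two nights before reading with doxycycline added after day one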
Rh123 counter – fluorescence retest of MPTP screen hits in isolated mitochondria, single concentration. membrane potential, Rhodamine 123 fluorescence. inhibition, % at 10 µM. shares compounds with MPTP inh. hit rate 78% among 5,000; in the data active means inhibition above about 22%;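 further: 0% = DMSO vehicle and 100% = positive control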
An asterisk follows results filed as active; ? = inconclusive; . = no result given.

SMILES	Mdm2-MdmX inh	Calb FLC	CSC inhib	Beta cell apopt	SKKanGAS inh	MPTP inh	Mdm2-MdmX conf	Full FLuc ctr	Rh123 counter
CC(C)C(C)NC(=O)COc1ccc(-c2ccccc2)cc1 (configuration not stated)	-2	2	19	4	9	4	.	.	.
COc1cc(C(=O)NC(C)c2cc(C)ccc2C)ccc1OCC(=O)N1CCOCC1 (configuration not stated)	19	.	.	-5	.	-1	.	.	.
CCOc1ccc(-c2ccc(NS(=O)(=O)c3cc([N+](=O)[O-])c(C)c([N+](=O)[O-])c3)cc2)nn1	21	0	13	.	10	4	.	.	.
CCOC(=O)[C@@H]1[C@H]2COc3cc(OC)ccc3[C@H]2N2C(=O)N(c3ccc(C(F)(F)F)cc3)C(=O)[C@]12C	91*	.	102*	108*	.	84*	18	.	90*
CCn1c(C)nc2cc(C(N)=O)ccc21	-39	-2	2	-2	2	0	.	.	.
COc1ccc(C[C@H]2CN3C(=NC[C@@H]3C(C)C)N2CCNC(=O)c2ccc(C)c(Br)c2)cc1	64*	30	16	27	-2	69*	32	.	-4
Cc1nnsc1C(=O)N/N=C/c1ccc2ccccc2c1O	63*	-8	78*	125*	56*	56*	75*	30	56*
FC(F)(F)c1cnc(-c2cnc(-c3ccncc3)nc2)c(Cl)c1	-16	-11	.	-4	-11	-1	.	.	.
O=C(O)Cc1ccc2oc(-c3ccccn3)nc2c1	-7	1	-12	1	5	0	.	.	.
FC(F)(F)Sc1ccc(NC(=S)NCc2ccccc2)cc1	79*	-35	54	18	15	84*	-2	.	73*
Cc1cc(/C=N/n2cnnc2)c(C)n1-c1ccc(OCc2ccc(Cl)cc2)cc1	61*	5	46	122*	62*	114*	62*	92*	100*
Cc1cc(NC(=O)CSc2nc3ccccc3n2CC(=O)N2CCCCC2)no1	-7	-4	.	.	0	-1	.	.	.
COc1ccc(C(=O)c2sc3nc(-c4ccccc4)ccc3c2N)cc1	-11	.	41	-2	.	4	.	.	.
O=C(NNc1ccccc1[N+](=O)[O-])Nc1ccc(Cl)c(Cl)c1	87*	-18	-5	-13	18	102*	80*	41*	84*
O=C(Nc1ccc(Cl)c(Cl)c1)Nc1ccon1	56*	71	47	11	67*	69*	66*	56*	103*
O=C(Nc1ccc(Cl)c([N+](=O)[O-])c1)C(Sc1ccccc1)c1ccccc1 (configuration not stated)	88*	-5	-5	14	23	105*	82*	24	80*
O=C(/C=C/c1cn(-c2ccccc2)nc1-c1cccnc1)N1CCCC1	.	49	.	.	-10	0	.	.	.
COc1ccc(S(=O)(=O)N2CCOC2CNC(=O)C(=O)NCCc2ccccc2)cc1C (configuration not stated)	3	0	3	4	-3	0	.	.	.
O=C(NC(=S)Nc1cc(-c2nc3ccccc3[nH]2)ccc1Cl)c1ccc2c(c1)OCO2	101*	2	94*	89*	15	57*	71*	70*	39*
O=[N+]([O-])c1ccc2nc(-c3ccncc3)[nH]c2c1	24	-9	-10	7	-1	3	.	.	.
Cc1ccc(-c2c(C(=O)N/N=C/C3CCCCC3)nnn2-c2nonc2N)cc1	6	7	-1	-5	1	-1	.	.	.
COc1cccc(/C=C(/C(=O)OCC(N)=O)c2ccccc2)c1	12	-6	-8	-3	-5	-3	.	.	.
O=C(COC(=O)c1cc(S(=O)(=O)N2CCCC2)ccc1O)Nc1ccccc1Br	-28	.	-2	0	.	0	.	.	.
CN1CCN(c2ncnc3c2ncn3[C@H]2CN(Cc3ccncc3)C[C@@H](CO)O2)CC1	.	.	.	.	.	0	.	.	.
S=C(NNc1ccnc2cc(Cl)ccc12)Nc1ccc(Cl)cc1Cl	92*	19	28	15	71*	101*	31	49*	73*
SMILES	Mdm2-MdmX inh	Calb FLC	CSC inhib	Beta cell apopt	SKKanGAS inh	MPTP inh	Mdm2-MdmX conf	Full FLuc ctr	Rh123 counter
CCCc1c(NC(=O)Nc2ccc(F)cc2)cnn1-c1ccc(Cl)cc1	61*	3	25	2	30	88*	32	.	74*
O=C(Nc1ccc(Cl)cc1)Nc1nnc(CSCc2ccc(Cl)cc2)s1	98*	2	59	?	-2	84*	21	.	50*
COc1ccc(OC)c(NC(=O)c2cc(-c3cc(Cl)ccc3O)n[nH]2)c1	88*	-46	62	35	-3	85*	75*	42*	61*
COc1ccc(Nc2nc(-c3cccc([N+](=O)[O-])c3)nc3ccccc23)cc1	55*	-5	124*	11	30	53*	14	.	25*
CCC1CCCCN1CCCNC(=O)C1CCN(Cc2nc(-c3ccc(Cl)cc3)oc2C)CC1 (configuration not stated)	98*	49	9	16	4	61*	96*	60*	-11
Fc1ccc(Nc2nc(-c3ccncc3)nc3ccccc23)cc1F	82*	-12	0	8	13	71*	81*	64*	45*
CCCC(=O)Nc1sc(C(=O)OC)c(C)c1C(N)=O	28	13	3	-1	2	-2	.	.	.
O=C(Nc1ccccc1)Nc1ccc(Br)c(Cl)c1	87*	46	40	59	4	79*	44*	48*	85*
Cc1ccc(S(=O)(=O)CC(=O)NC(C)(C)C)cc1	8	-5	-16	-5	10	1	.	.	.
CCC(C)NC(C(=O)Nc1ccc(Cl)c([N+](=O)[O-])c1)c1ccccc1 (configuration not stated)	-11	7	.	-2	1	26	.	.	.
